Screening data (PubChem)
An excerpt weighted towards active compounds, which were near 19% of everything screened.
HT1080NT lethal = qHTS for induction of synthetic lethality in tumor cells producing 2HG: qHTS for the HT-1080-NT fibrosarcoma cell line | Potency, µM (top dose mostly 46.1 µM), for the others: top-dose activity, negative = less viability, actives largely listed as cytotoxic | 360,000 tested, 1.6% active | HT-1080-NT fibrosarcoma viability, CellTiter-Glo ATP luminescence, 48 h;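 further: NT is the 2HG producing partner of a matched IDH1 knockdown line; 0% = DMSO-treated cells and -100% = media-only wells without cells; nearly all actives have a fitted effect of over 55% in size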
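A 48-hour cytotoxicity screen used HT-1080-NT cells plated 2 hours before compound delivery. ATP-based CellTiter-Glo luminescence measured viability, normalized to DMSO and no-cell controls.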
TDP1 cell CPT = qHTS for Inhibitors of human tyrosyl-DNA phosphodiesterase 1 (TDP1): qHTS in cells in presence of CPT; chicken DT40 Tdp1-/-;hTDP1 cells + 20 nM CPT, ATP luminescence, 48 h; Potency, µM (doses to about 46.2 µM), for inactives: top-dose activity change, negative = growth inhibition, hits mostly inhibitors; 420,000 tested, 12% active; AID 686979, 2013; further: nearly all actives have a fitted effect of over 55% in size
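Chicken DT40 Tdp1-/- cells complemented with human TDP1, 400 cells/well, exposed to compounds plus 20 nM camptothecin for at least 48 h at 37 C; viability read as ATP content by CellTiter-Glo luminescence.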
KB-3-1 tox = qHTS assay for MDR1-selective chemotherapeutics: Primary screen using the parental adenocarcinoma cell KB-3-1. AID 1347075, 2019. KB-3-1 viability, CellTiter-Glo ATP luminescence, 72 h. 400,000 tested, 1.4% active. Potency, µM (top dose mostly 46.1 µM), most hits filed as cytotoxic; further: nearly all actives have a fitted effect of over 60% in size
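Luminescent ATP read-out (CellTiter-Glo) measures survival of drug-naive KB-3-1 cells after 72 h compound exposure at 37 °C. Titration series was screened from lowest to highest concentration, with DMSO vehicle plates as background controls.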
KB-V1 cytotox = qHTS assay for MDR1-selective chemotherapeutics: Primary screen using the drug-selected MDR subline cells KB-V1; KB-V1 MDR cells viability, CellTiter-Glo, 72 h; Potency, µM (top dose mostly 46.1 µM), hits mostly cytotoxic; 400,000 tested, 3.4% active; AID 1347076, 2019; further: nearly all actives have a fitted effect of over 60% in size
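Readout: CellTiter-Glo luminescence, 10 min after addition. Cells: KB-V1 MDR subline, 72 h at 37 degrees C with compound. Analysis: corrected, normalized data fitted to concentration-effect curves.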
DT40 TDP1 no CPT = qHTS for Inhibitors of human tyrosyl-DNA phosphodiesterase 1 (TDP1): qHTS in cells in absence of CPT. DT40 Tdp1-/- hTDP1 cells, no CPT, ATP luminescence, 48 h. Potency, µM (top dose mostly 46.2 µM), for the others: top-dose activity change, negative = growth inhibition, most hits filed as inhibitors. 420,000 tested, 15% active; further: nearly all actives have a fitted effect of over 55% in size
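Camptothecin absent (DMSO only). Human TDP1-complemented DT40 knockout cells, 400 cells/well, 37 °C for minimum 48 hr; ATP measured via CellTiter-Glo, 30 min dark incubation, luminescence.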
HT1080 IDH1KD tx = qHTS for induction of synthetic lethality in tumor cells producing 2HG: qHTS for the HT-1080-IDH1KD cell line | 360,000 tested, 2% active | HT-1080 IDH1 knockdown viability, ATP luminescence, 48 h | Potency, µM (titrated, usually from 46.1 µM), for the others: at the top dose activity, negative = toxicity, actives largely listed as cytotoxic;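 further: 0% = DMSO wells and -100% = cell-free medium wells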
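IDH1KD HT-1080 cells, 750/well, RPMI + 5% FBS; compound pinned after 2 h settling; 48 h, 37 °C; CellTiter-Glo luminescence; % activity normalised to DMSO and no-cell wells; curves fitted, classed by r2 and efficacy.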
An asterisk follows results filed as active; i = inactive; ? = inconclusive; nt = not tested or not shown; [ ] = dose if it differs, or a comment. The call rests on the fitted dose curve; in most records, active means well fitted curve in the direction sought with a large enough effect; inconclusive means small, poorly fitted or top-dose-only effect, or another doubt; inactive means no such curve, though single readings can be large; an effect the other way counts as inactive or inconclusive. Unless noted, on the % scale 0 is the no-effect control and ±100 the full control effect; potency means the concentration at half of the fitted maximal effect.

SMILES | HT1080NT lethal | TDP1 cell CPT | KB-3-1 tox | KB-V1 cytotox | DT40 TDP1 no CPT | HT1080 IDH1KD tx
CCCCC(=O)N(C)c1c(C)nc2ccc(C(=O)N(C)Cc3ccco3)cn12 | 9% | -20% | i | i | -18% | 0%
O=C(NCc1ccc(Cl)cc1)c1ccccc1CCc1ccccc1 | -2% | -12% | i | 21µM* | -30% | -6%
CC(C)Oc1ccc(S(=O)(=O)N2CCCCC2)cc1NC(=O)C1CCC1 | -13% | ? | i | i | ? | -4%
CC(C)c1ccc(NC(=S)Nc2cccc3ccccc23)cc1 | -7% | 18µM* | i | i | 16µM* | -12%
Cc1noc(C)c1C(=O)OCC(=O)c1c[nH]c2ccccc12 | 0% | 13% | i | i | -26% | 1%
Cc1cc2oc3c(c(=O)c2cc1C)C(c1ccc(C(C)C)cc1)N(c1nc(C)c(C)s1)C3=O (configuration not stated) | nt | -12% | i | i | 1% | nt
Cc1ccc(-c2cc(C(=O)N3CCN(S(=O)(=O)c4ccc(Br)cc4)CC3)[nH]n2)cc1C | nt | 9.2µM* | i | i | 8.2µM* | nt
CC(=O)/C(C#N)=C1\NC(=O)C(Cc2cc(Cl)ccc2Cl)S1 (configuration not stated) | 23µM* | ? | 15µM* | 6.5µM* | 3.3µM* | ?
O=C(NCCn1cc(SCc2ccccc2F)c2ccccc21)c1cccs1 | nt | ? | ? | i | 21µM* | nt
COc1cccc(Nc2nc3ccc(C(=O)c4ccccc4)cc3n3c(C)nnc23)c1 | nt | 12µM* | i | i | ? | nt
Cn1c(=O)[nH]c(=O)c2c1nc(N1CCOCC1)n2Cc1ccccc1 | nt | ? | i | i | -27% | nt
COc1ccc(C(CNC(=O)COc2ccccc2C)N2CCCCC2)cc1 (configuration not stated) | 0% | 21µM* | i | i | 16µM* | 1%
O=C(CSc1cn(CCNC(=O)c2c(F)cccc2F)c2ccccc12)Nc1ccc(F)cc1 | nt | ? | i | i | 16µM* | nt
CCOc1ccc(Cl)cc1-c1cc(C(=O)NCc2ccccc2)[nH]n1 | ? | 12µM* | i | i | ? | ?
Cc1ccc(S(=O)(=O)n2nc(C)c(Br)c2C)c(C)c1C | -4% | ? | i | ? | 21µM* | -5%
CN1N=C2c3ccccc3CCCC2C1c1ccc(F)cc1 (configuration not stated) | -16% | -23% | i | i | ? | -17%
CCOC(=O)n1c(=O)n(Cc2ccc(OC)cc2)c2ccccc21 | 15µM* | ? | 16µM* | ? | 16µM* | ?
Cc1ccc(C(=O)N/C(=C\c2cccs2)C(=O)NCCCN2CCOCC2)cc1 | -11% | 21% | i | i | -11% | -1%
Cc1ccsc1CN(C)CC(=O)Nc1ccccc1C(=O)NC1CC1 | -1% | 12% | i | i | 0% | 7%
COc1ccc(NCc2nnc3n2CCCCC3)c(OC)c1 | nt | -5% | i | i | 4% | nt
O=c1cc(N2CCN(c3cccc(Cl)c3)CC2)[nH]c(=O)n1C1CCCCC1 | 6% | ? | ? | ? | 1.6µM* | 3%
CNC(=S)N1CCC(NC(=O)C(Cc2ccccc2)NC(C)=O)CC1 (configuration not stated) | 21% | 0% | i | ? | 7% | 11%
CC[C@]12c3[nH]c4cc(-c5ccco5)ccc4c3CCN1C(=O)[C@@H](CC(=O)NC(C)(C)C)C[C@@H]2C(=O)N1CCN(C(=O)c2ccco2)CC1 | -2% | 23µM* | i | ? | 15µM* | -5%
COc1cccc(CN2C(=O)NC(C)(C3CCN(Cc4cnn(C)c4C)CC3)C2=O)c1OC (configuration not stated) | nt | 4% | nt | nt | 0% | nt
CCNC(=S)Nc1ccc(Cl)cc1 | 14% | -17% | i | i | -34% | 14%
SMILES | HT1080NT lethal | TDP1 cell CPT | KB-3-1 tox | KB-V1 cytotox | DT40 TDP1 no CPT | HT1080 IDH1KD tx
CC(C)Oc1ccc(C2CC(=O)N(c3cccc(Br)c3)C2=O)cc1 (configuration not stated) | 4% | -28% | i | i | -20% | 0%
Cc1cnc(C2OCCO2)c2cccc([N+](=O)[O-])c12 | -5% | -18% | i | i | ? | -5%
Cc1cc(=O)n2c3ccccc3n(CC(O)CN3CCN(Cc4ccccc4)CC3)c2c1C#N (configuration not stated) | 10% | 12µM* | i | i | 12µM* | -1%
Cc1ccc(NC(=S)N/N=C/c2cccn2Cc2ccccc2F)cc1 | -2% | 4.6µM* | i | i | 3.7µM* | -10%
Cc1cccc(-n2nnnc2SCC(=O)NCC2(N3CCOCC3)CCCCC2)c1C | 2% | 18µM* | i | ? | 21µM* | -3%
CC(NC(=O)c1ccc(C(=O)c2ccccc2)cc1)c1ccc(S(N)(=O)=O)cc1 (configuration not stated) | -6% | -24% | i | i | ? | -3%
CN(C)S(=O)(=O)c1cc(NC2CC(=O)N(c3ccc(F)cc3)C2=O)ccc1Cl (configuration not stated) | 7% | 9% | i | i | 9% | 7%
Cc1ccc(-c2ccc(=O)n(CC(=O)Nc3ccc(C(C)C)cc3)n2)cc1 | nt | -7% | i | i | -28% | nt
CC1=C(C(=O)N(C)C)CC(CC(=O)NCc2cccc3ccccc23)C(=O)N1Cc1ccc(C(C)(C)C)cc1 (configuration not stated) | ? | -11% | i | i | ? | ?
CC(C)(C)C1CCc2onc(C(=O)Nc3cccnc3)c2C1 (configuration not stated) | -9% | -15% | i | i | -19% | -19%
COc1ccc(-c2csc(N(CCCN(C)C)C(=O)c3ccccc3C)n2)cc1 | ? | 3.7µM* | i | i | 4.6µM* | ?
CCOc1ccc(CCNS(=O)(=O)c2cc(Br)cc3c2N(C(C)=O)CC3)cc1OCC | nt | -27% | nt | nt | ? | nt
CN1C(=O)c2ccccc2Sc2ccc(C(=O)O)cc21 | 13% | 6% | i | i | -4% | 22%
CCN(CC)CCCNC(=O)c1nn(-c2ccc(OC)c(Cl)c2)c(=O)c2c1c1ccccc1n2C | nt | ? | i | i | 16µM* | nt
